viability, differential viability (reversal) and inhibition data for 23 compounds are collected here from PubChem BioAssay.

A short description of test [1]: HUVEC growth inhibition – cell-based, human, primary screen (AID 575;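 active = viability at or below 30% in both replicate assays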;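 note: 100% = median of untreated cell wells with 0.1% DMSO on each plate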). As to conditions: HUVEC proliferation, CellTiter-Glo luminescence, 72 h; at 10 µM; stronger effect = lower value. In general terms: ATP-based viability assays read luminescence as a measure of living cells.
Test [2] is described as follows: growth inhibitors of H69AR lung tumor, primary screen, human, duplicate replicates (AID 580;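 active = viability at or under a set limit in both replicates, limit being median viability minus 3 SD, cut at about 48% in these data, passing the limit was not always enough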;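 note: 100% = mean luminescence of untreated wells and 0% = no signal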). Particulars: H69AR lung tumor cells viability, ATP luminescence, 72 h; at 10 µM; stronger effect = lower value.
The nature of test [3]: reversal of MRP1-mediated doxorubicin resistance, pilot screen, H69AR cells, doxorubicin co-treatment (AID 601). As to conditions: CellTiter-Glo, 72 h, at 10 µM; for differential viability (reversal): stronger effect = higher value.
Test [4] is described as follows: 384-well plate pilot, post-Golgi transport modulator project, inhibition of yeast transport mutant growth (AID 636; in the data active = inhibition above about 31%). As to conditions: absorbance 615 nm, about 18 h, stronger effect = higher value.
Test [5] can be described thus: growth suppression of yeast trafficking mutant, preliminary HTS, modulators of trafficking downstream of Golgi apparatus project, 1536-format plate, OD 615 nm (AID 637; in the data active = inhibition above about 30%). Particulars: yeast transport mutant growth, absorbance 615 nm, 18 h; stronger effect = higher value.
Where [6] appears, read: H69AR cells + 2 uM doxorubicin, measured here: viability with 2 uM doxorubicin, stronger effect = lower value.
Setting [7] is: H69AR cells, compound alone cytotoxicity.

Active and inactive are the calls of the source.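 Rule for the calls, unless noted: active = viability loss from added drug above about 55%, and viability with drug at most 40%, in both replicates (limit read from the data, passing the limit was not always enough); inconclusive = both conditions met in only one replicate; inactive = neither replicate meets both conditions.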

Turning to `CCCc1n[nH]c2c1/C(=N/O)CC(c1ccccc1)C2` (stereo not drawn), the viability (in general, a read-out of living cells in per cent, often relative to untreated cells) in test [1] is 49.5% (inactive); in test [2] it was 66.1% (inactive); in test [3] (setting [6]), 80.6%; in test [3] (setting [7]), 66.1%. Also, the differential viability (reversal) in test [3] (H69AR cells + 2 uM doxorubicin) is -14.4% (inactive). Further, the inhibition (usually the drop in the measured response relative to a control, in per cent) is -2.34% (inactive) in test [4] and 2.86% (inactive) in test [5].
In the case of `CCc1nnc(NC(=O)CSc2nnc(-c3ccoc3C)n2CC(C)C)s1`, the viability in test [1] is 85.8% (inactive); in test [2], 106% (inactive); in test [3] (setting [6]) it was 93.8%; in test [3] (setting [7]) it was 106%. Moreover, the differential viability (reversal) in test [3] (H69AR cells + 2 uM doxorubicin) was 12.6% (inactive). Also, the inhibition in test [4] was -4.67% (inactive); in test [5], 11.3% (inactive).
For `Cc1ccc(C(=O)Nc2ccc3c(c2)OCO3)o1`, the viability in test [1] was 83% (inactive); in test [2] it was 69.6% (inactive); in test [3] (setting [6]) it was 75.3%; in test [3] (setting [7]), 69.6%. In addition, the differential viability (reversal) in test [3] (H69AR cells + 2 uM doxorubicin) was -5.72% (inactive). For the same compound, the inhibition in test [4] was -2.6% (inactive); in test [5], -3.81% (inactive).
As to `Cc1ccc(NC(=O)C2CCCNC2=O)nc1` (stereo not drawn), the viability in test [1] was 106% (inactive); in test [2], 97.8% (inactive); in test [3] (setting [6]) it was 94%; in test [3] (setting [7]), 97.8%. For the same compound, in test [3] (H69AR cells + 2 uM doxorubicin), the differential viability (reversal) was 3.79% (inactive). The inhibition in test [4] is -0.13% (inactive); in test [5], -2.7% (inactive).
For the compound `COc1cc(NS(=O)(=O)c2cccc3nsnc23)c(C(=O)O)cc1OC`, the viability in test [1] is 102% (inactive); in test [2], 102% (inactive); in test [3] (setting [6]), 93.4%; in test [3] (setting [7]), 102%. The differential viability (reversal) in test [3] (H69AR cells + 2 uM doxorubicin) is 8.71% (inactive). In addition, the inhibition is -1.43% (inactive) in test [4] and -1.9% (inactive) in test [5].
Consider `CCOC(=O)Cc1nnc(NC(=O)c2ncn[nH]2)s1`, for which the viability in test [1] is 95.4% (inactive); in test [2] it was 98.8% (inactive); in test [3] (setting [6]), 101%; in test [3] (setting [7]), 98.8%. Also, in test [3] (H69AR cells + 2 uM doxorubicin), the differential viability (reversal) is -2.02% (inactive). The inhibition is -2.93% (inactive) in test [4] and -1.27% (inactive) in test [5].
Consider `COc1cccc2cc(C(=O)n3ccc(C)n3)c(=O)oc12`, for which the viability in test [1] was 111% (inactive); in test [2], 93.4% (inactive); in test [3] (setting [6]), 90.6%; in test [3] (setting [7]), 93.4%. For the same compound, the differential viability (reversal) in test [3] (H69AR cells + 2 uM doxorubicin) was 2.8% (inactive). The inhibition in test [4] is -3.29% (inactive); in test [5], 7.14% (inactive).
Turning to `Cc1cc(C)c(C(=O)CSc2nnc(-c3ccccc3Br)o2)cc1C`, the results for the viability in test [2], in test [3] (setting [6]) and in test [3] (setting [7]) were 73.1% (inactive), 75.8% and 73.1%, respectively. Also, the differential viability (reversal) in test [3] (H69AR cells + 2 uM doxorubicin) is -2.75% (inactive). For the same compound, the figures for the inhibition in test [4] and in test [5] were -3.87% (inactive) and 3.49% (inactive), respectively.
As to `O=c1c2ccccc2nc(-c2cccc(Cl)c2)n1O`, the viability in test [1] is 84.6% (inactive); in test [3] (setting [6]), 60.1%; in test [3] (setting [7]), 45.9%. In test [3] (H69AR cells + 2 uM doxorubicin), the differential viability (reversal) was -14.1% (inactive). The figures for the inhibition in test [4] and in test [5] were -3.68% (inactive) and 0.32% (inactive), respectively.
For the compound `COc1ccc(CCN2CCC(Nc3nc4ccccc4n3Cc3ccc(F)cc3)CC2)cc1`, the viability was 1.47% (active) in test [1], 0.36% in test [3] (setting [6]) and 0.52% in test [3] (setting [7]). Moreover, the differential viability (reversal) in test [3] (H69AR cells + 2 uM doxorubicin) was 0.16% (inactive).
In the same order, the values of `CSc1ccc2c(c1)N(CCC1CCCCN1C)c1ccccc1S2` (stereo not drawn) are 2.44% (active), 1.26%, 1.93% and 0.67% (inactive).
On to `COCCCNC(=O)c1c(N)n(-c2cccc(S(N)(=O)=O)c2)c2nc3ccccc3nc12`, for which the viability was 67.2% (inactive) in test [2], 75.4% in test [3] (setting [6]) and 67.2% in test [3] (setting [7]). In test [3] (H69AR cells + 2 uM doxorubicin), the differential viability (reversal) was -8.22% (inactive). Also, the inhibition was -4.13% (inactive) in test [4] and -0.79% (inactive) in test [5].
On to `Cc1cc2oc(=O)cc(CN3CCCCC3)c2cc1C(C)C`, for which the viability in test [1] is 52.5% (inactive); in test [3] (setting [6]), 51.2%; in test [3] (setting [7]) it was 52.1%. Moreover, in test [3] (H69AR cells + 2 uM doxorubicin), the differential viability (reversal) is 0.87% (inactive). Further, the results for the inhibition in test [4] and in test [5] were -1.82% (inactive) and -2.06% (inactive), respectively.
In the case of `COc1cccc2c1C(=O)c1c(O)c3c(c(O)c1C2=O)C[C@@](O)(C(=O)CO)C[C@@H]3O[C@H]1C[C@H](N)[C@H](O)[C@H](C)O1`, the results for the viability in test [1], in test [3] (setting [6]) and in test [3] (setting [7]) were 22.1% (active), 25.6% and 18%, respectively. The differential viability (reversal) in test [3] (H69AR cells + 2 uM doxorubicin) is -7.64% (inactive). In addition, the inhibition is 0.26% (inactive) in test [4] and 3% (inactive) in test [5].
Take `Cn1cc(-c2nc3ccccc3[nH]2)c2ccccc21`: the viability in test [1] is 81% (inactive); in test [3] (setting [6]), 72%; in test [3] (setting [7]), 62.2%. Further, the differential viability (reversal) in test [3] (H69AR cells + 2 uM doxorubicin) was -9.86% (inactive). The inhibition in test [4] is -7.33% (inactive); in test [5], -0.63% (inactive).
With `CCOC(=O)c1cc2sccc2n1CC(=O)Nc1ccc2c(c1)OCCO2`, the viability is 87.4% (inactive) in test [1], 65.2% in test [3] (setting [6]) and 72.6% in test [3] (setting [7]). The differential viability (reversal) in test [3] (H69AR cells + 2 uM doxorubicin) is 7.47% (inactive). Moreover, the inhibition in test [4] is -6.1% (inactive); in test [5] it was 0.95% (inactive).
In the case of `Cc1ccc(C2C3CN(C(C)C)CC=C3C(C#N)=C(N)C2(C#N)C#N)cc1` (stereo not drawn), the viability in test [1] is 62.9% (inactive). Further, the values for the inhibition in test [4] and in test [5] were -6.27% (inactive) and 1.43% (inactive), respectively.
Regarding `N#CC(C(=O)NCCc1ccccc1)c1nc2ccccc2nc1N1CCOCC1` (stereo not drawn), the viability in test [1] is 82.7% (inactive); in test [3] (setting [6]) it was 62.6%; in test [3] (setting [7]), 59.2%. The differential viability (reversal) in test [3] (H69AR cells + 2 uM doxorubicin) is -3.4% (inactive). Also, the inhibition was -0.53% (inactive) in test [4] and -5.71% (inactive) in test [5].
On to `NC(=O)SCC(=O)Nc1cccc(Cl)c1`, for which the results for the viability in test [1], in test [3] (setting [6]) and in test [3] (setting [7]) were 58.4% (inactive), 56.8% and 66.4%, respectively. Moreover, in test [3] (H69AR cells + 2 uM doxorubicin), the differential viability (reversal) was 9.55% (inactive). In addition, the figures for the inhibition in test [4] and in test [5] were -5.19% (inactive) and 2.06% (inactive), respectively.
As for `Oc1ccc(Nc2nc(-c3ccc(O)cc3)cs2)cc1`, the results for the viability in test [2], in test [3] (setting [6]) and in test [3] (setting [7]) were 58.4% (inactive), 88.1% and 58.4%, respectively. In addition, the differential viability (reversal) in test [3] (H69AR cells + 2 uM doxorubicin) was -29.7% (inactive). Also, the inhibition is -8.13% (inactive) in test [4] and -4.13% (inactive) in test [5].
For `COc1ccc(Cn2c(C)nc3c(c2=O)c2nc4ccccc4nc2n3Cc2ccco2)cc1`, the results for the viability in test [1], in test [3] (setting [6]) and in test [3] (setting [7]) were 62% (inactive), 30.8% and 34.6%, respectively. The differential viability (reversal) in test [3] (H69AR cells + 2 uM doxorubicin) is 3.86% (inactive). In addition, the inhibition in test [4] was -1.71% (inactive); in test [5] it was 5.56% (inactive).
Take `COc1cccc2c1C(=O)c1c(O)c3c(c(O)c1C2=O)C[C@@](O)(C(C)=O)C[C@@H]3O[C@H]1C[C@H](N)[C@H](O)[C@H](C)O1`: in test [1], the viability is 5.46% (active). Further, the figures for the inhibition in test [4] and in test [5] were -2.73% (inactive) and -0.17% (inactive), respectively.
Turning to `O=c1[nH]c2ccccc2n1CCCN1CCN(C(c2ccccc2)c2ccccc2)CC1`, the viability is 75.3% (inactive) in test [1], 41.1% in test [3] (setting [6]) and 11.2% in test [3] (setting [7]). Also, the differential viability (reversal) in test [3] (H69AR cells + 2 uM doxorubicin) was -29.9% (inactive).
